Test results as given in PubChem BioAssay.
Active and inactive are the calls of the source. Unless noted, how the calls were made is not given here.

Tests used:
[1] = HepG2 liver cancer cell viability effects, profiling panel, resazurin fluorescence, 24 h, PK04 Diversity Set (AID 1172); settings: higher = more signal
[2] = basal S. cerevisiae growth modulation, no modifier, primary screen, OD600, strain BY4716, 24 h, basal condition (AID 1173); settings: OD600, 24 h, higher = more signal, called active from +8 up or from −8 down
[3] = MM1S myeloma cell viability, profiling panel, resazurin fluorescence, basal, 24 h, PK04 Diversity Set (AID 1174); settings: higher = more signal, called active from +8 up or from −8 down;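 further: MM1S multiple myeloma cell line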
[4] = biological target: Dihydroorotate dehydrogenase (quinone), mitochondrial (Plasmodium falciparum (isolate 3D7)) (UniProt Q08210); experiment: PfDHODH enzyme inhibitors, primary screen, biochemical, C-terminal His tag, absorbance 600 nm (AID 1175); settings: DCIP absorbance 600 nm, higher = more signal, called active from +8 up or from −8 down;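 further: recombinant parasite enzyme with a five histidine tag at its C terminus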
[5] = P. aeruginosa biofilm formation inhibitors, primary screen, strain PAO1, LB-PBS medium, absorbance 600 nm (AID 1176); settings: P. aeruginosa PAO1 growth/biofilm, A600, 12 h; higher = more signal
[6] = S. cerevisiae RM11-1a growth modifiers, primary screen, strain RM11-1a, OD600, basal, 24 h (AID 1177); settings: OD600, 24 h, higher = more signal, called active from +8 up or from −8 down;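 further: cultures grown under basal conditions with no added stressor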
[7] = E. coli acrAB mutant growth effects, primary screen, E. coli filamentation inducers, strain DRC39, OD650, 24 h (AID 1178); settings: higher = more signal, called active from +8 up or from −8 down;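 further: growth measured as culture turbidity by optical density at 650 nm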
[8] = E. coli acrAB mutant growth effects, primary screen, E. coli filamentation inducers, strain DRC39, OD650, 48 h (AID 1179);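 further: screen aims at cell division blockers that make cells filament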; settings: E. coli DRC39 delta-acrAB growth, higher = more signal, called active from +8 up or from −8 down
[9] = RPMI8226 myeloma cell viability, profiling panel, resazurin fluorescence, basal, 24 h, PK04 Diversity Set (AID 1180); settings: higher = more signal;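 further: RPMI8826 multiple myeloma cell line at 5000 cells per well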
[10] = biological target: E3 ubiquitin-protein ligase XIAP (Homo sapiens) (UniProt P98170); experiment: XIAP binders, primary screen, biophysical, small-molecule microarray, fluorescence 635 nm (AID 1181); settings: small-molecule microarray binding, higher = more signal;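 further: score merges 667 nm emission and signal to noise over triplicate slides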
[11] = tested on: XIP peptide (Xip251-270) binding; experiment: small-molecule binders of XIP peptide, primary screen, biochemical, small-molecule microarray, fluorescence 635/667 nm, 0.1 µg/mL protein (AID 1182); settings: fluorescent protein binding, 635 nm, higher = more signal, called active from +8 up or from −8 down
XIP peptide (Xip251-270) = experiment: small-molecule binders of XIP peptide, primary screen, biochemical, small-molecule microarray, fluorescence 635/667 nm, 0.5 µg/mL protein (AID 1183); settings: small-molecule microarray binding, fluorescence 635 nm; higher = more signal
[12] = Plasmodium falciparum growth inhibition, primary screen, strain 3D7, DAPI fluorescence, 100 nL (AID 1184);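 further: parasites grown inside human red blood cells in medium with human serum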; settings: P. falciparum 3D7 growth, 3 d, higher = more signal
[13] = biological target: Homeobox protein Hox-A13 (Mus musculus) (UniProt Q62424); experiment: inhibitors of HoxA13-DNA binding, primary screen, biochemical, fluorescence polarization, labeled oligonucleotide (AID 1185); settings: 15 min, higher = more signal, called active from +8 up or from −8 down
[14] = inhibitors of hydroxyurea-induced Chk1 phosphorylation, primary screen, imaging, HeLa, phospho-Chk1 antibody, percent positive cells (AID 1186); settings: hydroxyurea-induced phospho-Chk1 immunofluorescence imaging, higher = more signal
[15] = inhibitors of hydroxyurea-induced Chk1 phosphorylation, primary screen, imaging, HeLa, phospho-Chk1 nuclear intensity (AID 1187); settings: hydroxyurea-induced phospho-Chk1 immunofluorescence imaging, higher = more signal

Chain of E3 ubiquitin-protein ligase XIAP (Homo sapiens) (P98170 whole entry, looked up): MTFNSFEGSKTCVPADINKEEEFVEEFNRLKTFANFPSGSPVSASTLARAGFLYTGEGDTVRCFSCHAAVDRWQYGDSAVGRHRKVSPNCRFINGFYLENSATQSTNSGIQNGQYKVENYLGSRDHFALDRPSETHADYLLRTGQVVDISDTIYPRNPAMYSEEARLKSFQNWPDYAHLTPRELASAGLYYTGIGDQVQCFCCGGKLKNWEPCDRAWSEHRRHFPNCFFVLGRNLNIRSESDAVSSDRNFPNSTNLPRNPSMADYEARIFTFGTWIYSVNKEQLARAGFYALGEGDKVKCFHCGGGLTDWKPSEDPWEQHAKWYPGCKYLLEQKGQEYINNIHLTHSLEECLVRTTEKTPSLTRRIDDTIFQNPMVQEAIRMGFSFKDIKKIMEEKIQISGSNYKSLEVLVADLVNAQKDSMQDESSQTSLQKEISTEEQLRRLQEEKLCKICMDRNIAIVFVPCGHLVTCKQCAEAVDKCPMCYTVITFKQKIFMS
Chain of Dihydroorotate dehydrogenase (quinone), mitochondrial (Plasmodium falciparum (isolate 3D7)) (Q08210 whole entry, looked up): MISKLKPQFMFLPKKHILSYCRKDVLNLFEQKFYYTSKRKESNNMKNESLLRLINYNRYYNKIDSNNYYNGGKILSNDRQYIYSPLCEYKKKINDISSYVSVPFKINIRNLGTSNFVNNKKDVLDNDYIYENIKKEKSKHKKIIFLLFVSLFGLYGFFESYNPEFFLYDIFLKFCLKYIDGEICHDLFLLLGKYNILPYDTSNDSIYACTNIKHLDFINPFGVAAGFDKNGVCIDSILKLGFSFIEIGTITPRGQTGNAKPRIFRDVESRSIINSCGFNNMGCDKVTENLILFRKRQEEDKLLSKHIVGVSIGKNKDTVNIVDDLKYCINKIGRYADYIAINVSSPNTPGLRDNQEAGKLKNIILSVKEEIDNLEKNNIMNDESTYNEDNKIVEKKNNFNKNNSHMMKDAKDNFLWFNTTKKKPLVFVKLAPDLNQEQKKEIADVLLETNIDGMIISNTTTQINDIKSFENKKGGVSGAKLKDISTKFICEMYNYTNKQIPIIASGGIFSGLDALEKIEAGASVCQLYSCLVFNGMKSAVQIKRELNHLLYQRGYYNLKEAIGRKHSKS
Chain of Homeobox protein Hox-A13 (Mus musculus) (Q62424 whole entry, looked up): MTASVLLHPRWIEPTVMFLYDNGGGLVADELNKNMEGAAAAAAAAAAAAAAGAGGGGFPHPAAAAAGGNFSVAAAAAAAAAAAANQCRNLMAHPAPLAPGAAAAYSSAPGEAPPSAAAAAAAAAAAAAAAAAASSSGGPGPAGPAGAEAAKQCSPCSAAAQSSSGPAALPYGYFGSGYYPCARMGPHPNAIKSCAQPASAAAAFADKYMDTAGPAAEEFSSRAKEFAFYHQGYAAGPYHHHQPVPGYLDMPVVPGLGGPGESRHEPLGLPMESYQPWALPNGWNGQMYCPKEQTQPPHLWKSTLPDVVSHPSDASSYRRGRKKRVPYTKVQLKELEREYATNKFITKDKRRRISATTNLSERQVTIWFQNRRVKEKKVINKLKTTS

| Structure (SMILES) | z-score [1] | z-score [2] | z-score [3] | composite z-score [4] | z-score [5] | z-score [6] | z-score [7] | z-score [8] | z-score [9] | composite z-score [10] | composite z-score [11] | composite z-score (XIP peptide (Xip251-270)) | z-score [12] | z-score [13] | z-score [14] | z-score [15] |
| --- | --- | --- | --- | --- | --- | --- | --- | --- | --- | --- | --- | --- | --- | --- | --- | --- |
| CC(C)[Si](C#C[Si](C(C)C)(C(C)C)C(C)C)(O[C@H](C)c1cn(Cc2ccccc2)nn1)C(C)C | 0.0403 | 0.745 (inactive) | 1.74 (inactive) | -0.348 (inactive) | 0.419 (inactive) | -0.0006 (inactive) | -0.118 (inactive) | 0.164 (inactive) | 0.776 | 0.013 | -0.0845 (inactive) | 0.0972 | 1.59 | -0.236 (inactive) | -0.175 (inactive) | -0.288 (inactive) |
| O=C(NC1CC1)[C@@H]1c2ccccc2C(=O)N(C2Cc3ccccc3C2)[C@H]1c1ccc(CO)cc1 | 0.21 | -0.009 (inactive) | 0.475 (inactive) | -0.0711 (inactive) | 0.196 (inactive) | 0.397 (inactive) | 0.223 (inactive) | 0.722 (inactive) | 0.543 | -0.0044 | 0.456 (inactive) | 0.657 | -0.69 | -1.14 (inactive) | -0.217 (inactive) | 0.0084 (inactive) |
| C=CCC(OC(C)=O)[C@@H]1[C@@H](N(Cc2ccc(-c3cccc(C(F)(F)F)c3)o2)C(=O)c2cccc3ccccc23)c2cc(OCCCO)ccc2N1C(=O)Cc1ccc2ccccc2c1 (some centres undefined) | -0.496 | -0.721 (inactive) | -0.291 (inactive) | 0.22 (inactive) | -0.935 (inactive) | -0.0974 (inactive) | 0.525 (inactive) | 0.235 (inactive) | -0.638 | -0.242 | -0.16 (inactive) | 0.0499 | -1.78 | -3.09 (inactive) | 0.233 (inactive) | 0.504 (inactive) |
| COC(=O)C(CC#Cc1ccc2c(c1)[C@]1(C(=O)N2)[C@H](c2ccc(O)cc2)N2[C@H](c3ccccc3)[C@H](c3ccccc3)OC(=O)[C@H]2[C@@H]1C(=O)N1CCN(c2ncccn2)CC1)C(=O)OC | -0.0862 | 0.238 (inactive) | -1.02 (inactive) | 0.0817 (inactive) | 0.847 (inactive) | 0.849 (inactive) | 0.551 (inactive) | 0.769 (inactive) | -3.92 | -0.0668 | 0.655 (inactive) | 0.826 | -2.26 | -1.65 (inactive) | -0.231 (inactive) | -0.514 (inactive) |
| Cc1ccc(S[C@]2(C(=O)NCC(C)C)CC(=O)N(Cc3cc(C(F)(F)F)cc(C(F)(F)F)c3)[C@@H]2c2ccc(CO)cc2)cc1 | -0.0834 | -0.58 (inactive) | -0.656 (inactive) | -0.099 (inactive) | 0.559 (inactive) | -0.622 (inactive) | -0.995 (inactive) | -0.882 (inactive) | -0.321 | -0.142 | -0.0537 (inactive) | 0.0501 | -0.309 | -2.19 (inactive) | -0.0406 (inactive) | -0.284 (inactive) |
| O=C1C2C=CC(C(O)c3ccc(-c4ccccc4)s3)N(Nc3ccccc3)C2C(=O)N1c1ccccc1 (centres undefined) | 0.809 | -2.18 (inactive) | -0.171 (inactive) | 0.569 (inactive) | 0.282 (inactive) | 0.119 (inactive) | -0.172 (inactive) | 0.7 (inactive) | 0.428 | 0.59 | 0.57 (inactive) | 0.769 | -0.657 | -1.07 (inactive) | 0.484 (inactive) | 0.251 (inactive) |
| Cc1ccc(S[C@]2(C(=O)O)CC(=O)N(Cc3ccccc3C(F)(F)F)[C@@H]2c2ccc(CO)cc2I)cc1 | 0.484 | -5.47 (inactive) | -2.29 (inactive) | -0.358 (inactive) | 0.304 (inactive) | -1.22 (inactive) | 0.0985 (inactive) | -0.367 (inactive) | -1.78 | -0.0076 | 0.397 (inactive) | 0.773 | 0.182 | -2.74 (inactive) | -0.157 (inactive) | 0.408 (inactive) |
| C=C(CCCC)C(=O)CC[C@@H](OC(C)=O)c1ccc(CO)o1 | 0.519 | -12.9 (active) | 0.292 (inactive) | -8.56 (active) | 1.27 (inactive) | -0.944 (inactive) | 0.435 (inactive) | 0.339 (inactive) | 0.624 | 0.151 | 0.247 (inactive) | 0.337 | -0.201 | -3.66 (inactive) | 0.593 (inactive) | 0.245 (inactive) |
| O=C1C2C=CC(C(O)c3c(F)cccc3Cl)N(Nc3ccccc3F)C2C(=O)N1c1ccccc1 (centres undefined) | -0.269 | -0.796 (inactive) | -0.819 (inactive) | -0.303 (inactive) | 0.447 (inactive) | 0.824 (inactive) | -0.0281 (inactive) | 0.729 (inactive) | -0.144 | -0.0749 | 0.433 (inactive) | 0.811 | 0.562 | -0.377 (inactive) | 0.486 (inactive) | 0.435 (inactive) |
